From PubChem BioAssay AID1159580 (chemical genetic matrix, 2015)
In all, about 5,500 compounds went through this assay and about 2,000 (36%) were called active. Roughly 18% stayed inconclusive and do not appear here. Rule as the data show it: active = normalized growth mostly below about 0.91 (no sharp cut-off); inconclusive = no clear call, values can overlap the other calls; inactive = mostly above about 0.92. The list shows a part of the results.

Test: chemical genetic growth profiling, strain panel (AID 1159580);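 also: tested at 20 µM; growth read once vehicle control cultures reached saturation at 30 °C; 1 = growth at the plate median or of vehicle wells; lower values mean less growth of the strain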
Details: growth OD
[1] = S. cerevisiae deletion strains, locus YHR030C, strain SLT2, stronger effect = lower value
[2] = S. cerevisiae deletion strains, locus YJL095W, strain BCK1, stronger effect = lower value

Measured: normalized growth

CN[C@H]1C[C@@H](N)[C@H](O)[C@@H](O[C@@H]2O[C@H](CO)[C@@H]3OC4(O[C@@H]3[C@@H]2O)O[C@H](C(N)CO)[C@H](O)[C@H](O)[C@H]4O)[C@@H]1O (stereo partly specified)
inactive: [1] 1.05 | S. cerevisiae deletion strains, locus YHR079C, strain IRE1, stronger effect = lower value 1.05 | [2] 1.05 | S. cerevisiae deletion strains, locus YJR066W, strain TOR1, stronger effect = lower value 0.982 | S. cerevisiae deletion strains, locus YLR113W, strain HOG1, stronger effect = lower value 1.02 | S. cerevisiae deletion strains, locus YNL183C, strain NPR1, stronger effect = lower value 0.969 | S. cerevisiae deletion strains, locus YOR231W, strain MKK1, stronger effect = lower value 1.03 | S. cerevisiae deletion strains, locus YPL256C, strain CLN2, stronger effect = lower value 1.03

Nc1nc2ncc(C(=O)O)nc2c(=O)[nH]1
inactive: S. cerevisiae deletion strains, locus YAL013W, strain DEP1, stronger effect = lower value 1.01 | S. cerevisiae deletion strains, locus YBR021W, strain FUR4, stronger effect = lower value 1 | S. cerevisiae deletion strains, locus YBR229C, strain ROT2, stronger effect = lower value 1.01 | S. cerevisiae deletion strains, locus YCL029C, strain bik1, stronger effect = lower value 1.03 | S. cerevisiae deletion strains, locus YDL035C, strain GPR1, stronger effect = lower value 1 | S. cerevisiae deletion strains, locus YDL074C, strain BRE1, stronger effect = lower value 1.01 | S. cerevisiae deletion strains, locus YDL101C, strain DUN1, stronger effect = lower value 1.01 | S. cerevisiae deletion strains, locus YDL134C, strain PPH21, stronger effect = lower value 1.01 | S. cerevisiae deletion strains, locus YDL185W, strain tfp1, stronger effect = lower value 1.04 | S. cerevisiae deletion strains, locus YDL192W, strain arf1, stronger effect = lower value 1.03 | S. cerevisiae deletion strains, locus YDR101C, strain arx1, stronger effect = lower value 1.03 | S. cerevisiae deletion strains, locus YDR162C, strain NBP2, stronger effect = lower value 1.03 | S. cerevisiae deletion strains, locus YDR318W, strain mcm21, stronger effect = lower value 1.02 | S. cerevisiae deletion strains, locus YDR388W, stronger effect = lower value 1.02 | S. cerevisiae deletion strains, locus YDR502C, strain sam2, stronger effect = lower value 1.04 | S. cerevisiae deletion strains, locus YEL061C, strain CIN8, stronger effect = lower value 1.01 | S. cerevisiae deletion strains, locus YER110C, stronger effect = lower value 1.05 | S. cerevisiae deletion strains, locus YER155C, strain BEM2, stronger effect = lower value 1.01 | S. cerevisiae deletion strains, locus YER167W, strain BCK2, stronger effect = lower value 1.01 | S. cerevisiae deletion strains, locus YGL078C, strain dbp3, stronger effect = lower value 1.03 | S. cerevisiae deletion strains, locus YGL086W, strain mad1, stronger effect = lower value 1 | S. cerevisiae deletion strains, locus YGL248W, strain PDE1, stronger effect = lower value 1.02 | S. cerevisiae deletion strains, locus YGR078C, strain PAC10, stronger effect = lower value 1.01 | S. cerevisiae deletion strains, locus YGR135W, strain pre9, stronger effect = lower value 1.01 | S. cerevisiae deletion strains, locus YGR252W, strain gcn5, stronger effect = lower value 1.07 | [1] 1.01 | S. cerevisiae deletion strains, locus YHR079C, strain IRE1 (second series), stronger effect = lower value 1.05 | S. cerevisiae deletion strains, locus YHR094C, strain hxt1, stronger effect = lower value 1.04 | S. cerevisiae deletion strains, locus YHR129C, strain ARP1, stronger effect = lower value 1.01 | S. cerevisiae deletion strains, locus YHR200W, strain rpn10, stronger effect = lower value 1 | S. cerevisiae deletion strains, locus YIL066C, strain RNR3, stronger effect = lower value 1.02 | S. cerevisiae deletion strains, locus YIL073C, strain SPO22, stronger effect = lower value 1.1 | S. cerevisiae deletion strains, locus YIL125W, strain kgd1, stronger effect = lower value 1.03 | S. cerevisiae deletion strains, locus YIR030C, strain dcg1, stronger effect = lower value 1.04 | [2] 1.01 | S. cerevisiae deletion strains, locus YJL134W, strain LCB3, stronger effect = lower value 1.01 | S. cerevisiae deletion strains, locus YJL168C, strain set2, stronger effect = lower value 1.05 | S. cerevisiae deletion strains, locus YJL187C, strain SWE1 (second series), stronger effect = lower value 1.01 | S. cerevisiae deletion strains, locus YJR043C, strain POL32, stronger effect = lower value 0.997 | S. cerevisiae deletion strains, locus YKL009W, strain mrt4, stronger effect = lower value 1.02 | S. cerevisiae deletion strains, locus YKL068W, stronger effect = lower value 1.03 | S. cerevisiae deletion strains, locus YKL085W, strain MDH1 (second series), stronger effect = lower value 1.01 | S. cerevisiae deletion strains, locus YKL085W, strain MDH1, stronger effect = lower value 1.01 | S. cerevisiae deletion strains, locus YKR001C, strain vps1, stronger effect = lower value 1.02 | S. cerevisiae deletion strains, locus YLR039C, strain RIC1, stronger effect = lower value 1.03 | S. cerevisiae deletion strains, locus YLR058C, strain SHM2, stronger effect = lower value 1.01 | S. cerevisiae deletion strains, locus YLR102C, strain apc9, stronger effect = lower value 1.04 | S. cerevisiae deletion strains, locus YLR262C, strain YPT6, stronger effect = lower value 1.03 | S. cerevisiae deletion strains, locus YLR268W, strain sec22, stronger effect = lower value 1.04 | S. cerevisiae deletion strains, locus YLR330W, strain CHS5, stronger effect = lower value 1.01 | S. cerevisiae deletion strains, locus YLR342W, strain FKS1 (second series), stronger effect = lower value 0.998 | S. cerevisiae deletion strains, locus YLR371W, strain rom2, stronger effect = lower value 1.06 | S. cerevisiae deletion strains, locus YLR418C, strain cdc73, stronger effect = lower value 1.03 | S. cerevisiae deletion strains, locus YML016C, strain PPZ1, stronger effect = lower value 1.01 | S. cerevisiae deletion strains, locus YML032C, strain rad52, stronger effect = lower value 1.02 | S. cerevisiae deletion strains, locus YML124C, strain tub3, stronger effect = lower value 1.02 | S. cerevisiae deletion strains, locus YMR078C, strain ctf18, stronger effect = lower value 1.05 | S. cerevisiae deletion strains, locus YMR223W, strain ubp8, stronger effect = lower value 1.03 | S. cerevisiae deletion strains, locus YMR307W, strain GAS1, stronger effect = lower value 1.01 | S. cerevisiae deletion strains, locus YNL067W, strain RPL9B, stronger effect = lower value 1.01 | S. cerevisiae deletion strains, locus YNL153C, strain GIM3, stronger effect = lower value 1.01 | S. cerevisiae deletion strains, locus YNL233W, strain BNI4, stronger effect = lower value 1 | S. cerevisiae deletion strains, locus YNL250W, strain rad50, stronger effect = lower value 1.03 | S. cerevisiae deletion strains, locus YNL271C, strain bni1, stronger effect = lower value 1.03 | S. cerevisiae deletion strains, locus YNL298W, strain CLA4, stronger effect = lower value 1.04 | S. cerevisiae deletion strains, locus YNL307C, strain MCK1, stronger effect = lower value 1.06 | S. cerevisiae deletion strains, locus YNL322C, strain KRE1, stronger effect = lower value 1.01 | S. cerevisiae deletion strains, locus YNR052C, strain pop2, stronger effect = lower value 1.03 | S. cerevisiae deletion strains, locus YOL012C, strain htz1 1.02 | S. cerevisiae deletion strains, locus YOL147C, strain pex11, stronger effect = lower value 1.04 | S. cerevisiae deletion strains, locus YOR061W, strain CKA2, stronger effect = lower value 1.02 | S. cerevisiae deletion strains, locus YOR069W, strain VPS5, stronger effect = lower value 1.01 | S. cerevisiae deletion strains, locus YOR136W, strain idh2, stronger effect = lower value 1.04 | S. cerevisiae deletion strains, locus YOR144C, strain elg1, stronger effect = lower value 1.03 | S. cerevisiae deletion strains, locus YOR184W, strain ser1, stronger effect = lower value 1.04 | S. cerevisiae deletion strains, locus YOR316C, strain cot1, stronger effect = lower value 1.06 | S. cerevisiae deletion strains, locus YPL055C, strain LGE1, stronger effect = lower value 1.01 | S. cerevisiae deletion strains, locus YPR119W, strain clb2, stronger effect = lower value 1.03 | S. cerevisiae deletion strains, locus YPR141C, strain kar3, stronger effect = lower value 1.02 | S. cerevisiae deletion strains, locus YPR163C, strain tif3, stronger effect = lower value 1.05 | S. cerevisiae deletion strains, locus YPR167C, strain met16, stronger effect = lower value 1.06 | S. cerevisiae deletion strains, strain wtn01, stronger effect = lower value 1.02 | S. cerevisiae strains, strain wild type, stronger effect = lower value 1.01
